ELG1 repair inh = blocks ELG1-dependent DNA repair in HEK293T cells; HEK293T ELG1-luciferase reporter, luminescence, 16 h; DNA damage induced by 5-fluorouridine; Potency, µM (doses to about 46.1 µM), without a hit: at the highest dose activity change, negative = inhibition, most hits filed as inhibitors; 2.3% of 330,000 active; AID 504467; note: potency is the fitted concentration of half-maximal effect; nearly all actives have a fitted effect of over 55% in size
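Overnight (16 hr) co-exposure of 2,000 cells/well to 5-fluorouridine and compound at 37 °C preceded detection. Luciferase was quantified via ONE-Glo luminescence; loss of signal denotes inhibition.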
DT40 TDP1 no CPT = qHTS for Inhibitors of human tyrosyl-DNA phosphodiesterase 1 (TDP1): qHTS in cells in absence of CPT. 15% of 420,000 active. Potency, µM (top dose mostly 46.2 µM), inactives show at the highest dose activity change, negative = growth inhibition, usual class: inhibitors. DT40 Tdp1-/- hTDP1 cells, no CPT, ATP luminescence, 48 h; note: potency is the fitted concentration of half-maximal effect; nearly all actives have a fitted effect of over 55% in size
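Chicken DT40 Tdp1-/- cells stably complemented with human TDP1 were seeded at 400 cells/well with DMSO in place of 20 nM camptothecin. After compound pinning, cells grew at least 48 hr at 37 °C; viability read by CellTiter-Glo luminescence.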
HT1080 IDH1KD tx = toxicity to HT-1080 IDH1 knockdown cells (counter line); HT-1080 IDH1 knockdown viability, ATP luminescence, 48 h; Potency, µM (doses to about 46.1 µM), inactives show at the top dose activity, negative = toxicity, usual class: cytotoxic; 2% of 360,000 active; AID 686971;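 note: potency is the fitted concentration of half-maximal effect; 0% = DMSO wells and -100% = cell-free medium wells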
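Using the IDH1-knockdown HT-1080 line run in the same batch and compound series as the NT line, viability after 48 h at 37 °C was determined by CellTiter-Glo luminescence and expressed as % activity.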
TDP1 cell CPT = DT40-hTDP1 cell growth loss with CPT; chicken DT40 Tdp1-/-;hTDP1 cells + 20 nM CPT, ATP luminescence, 48 h; Potency, µM (doses to about 46.2 µM), without a hit: at the highest dose activity change, negative = growth inhibition, hits mostly inhibitors; 12% of 420,000 active; AID 686979; note: potency is the fitted concentration of half-maximal effect; nearly all actives have a fitted effect of over 55% in size
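Chicken DT40 Tdp1-/- cells complemented with human TDP1, 400 cells/well, exposed to compounds plus 20 nM camptothecin for at least 48 h at 37 C; viability read as ATP content by CellTiter-Glo luminescence.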
IL1B secr inh = inflammasome signaling inhibition, IL-1 beta readout; 4.7% of 360,000 active; activity change, % at 57.5 µM; AID 743279; THP-1 LPS/ATP IL-1B secretion, AlphaLISA, 16 h; stronger effect = lower value; in the data active = activity change below about -50%; inconclusive = mostly about -30% to -49%
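Secreted IL-1B measured by AlphaLISA bead assay after 16 h compound exposure of THP-1 cells; compounds (final up to 57.5 uM) added 1 h before LPS (250 ng/mL) and ATP (1.25 mM) stimulation; lower signal means less secretion.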
HT1080-NT tox = kills 2HG-producing HT-1080-NT fibrosarcoma cells. HT-1080-NT fibrosarcoma viability, CellTiter-Glo ATP luminescence, 48 h. 1.6% of 360,000 active. Potency, µM (series often up to 46.1 µM), for inactives: at the top dose activity, negative = less viability, actives largely listed as cytotoxic;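 note: NT is the 2HG producing partner of a matched IDH1 knockdown line; potency is the fitted concentration of half-maximal effect; 0% = DMSO-treated cells and -100% = media-only wells without cells; nearly all actives have a fitted effect of over 55% in size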
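Luminescent CellTiter-Glo readout after 48 hours of compound exposure at 37 degrees C defined viability of HT-1080-NT cells. Activity was normalized to DMSO wells and cell-free media wells; concentration-response curves were fitted and assigned curve classes.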
Starred values were filed as active, the others as inactive; i = inactive; ? = inconclusive; . = no result shown; [ ] = another dose, or the depositor's remark. Rows were chosen to be rich in hits. Some 19% of all compounds tested hit in one or more screens of this group. Unless noted, calls come from the whole dose curve; as a rule, active = well fitted curve in the direction sought with a large enough effect; inconclusive = small, poorly fitted or top-dose-only effect, or another doubt; inactive = no such curve, though single readings can be large; an effect the other way counts as inactive or inconclusive. Unless noted, % is set by controls: 0 for no effect and ±100 for the full control effect.

SMILES	ELG1 repair inh	DT40 TDP1 no CPT	HT1080 IDH1KD tx	TDP1 cell CPT	IL1B secr inh	HT1080-NT tox
COc1ccccc1N1CCN(c2nc3ccc(C)cc3n3nnnc23)CC1	.	7%	.	10%	.	.
CCOCCCn1c(=N)c(C(=O)NCc2ccccc2)cc2c(=O)n3ccccc3nc21	.	?	.	-19%	.	.
Cc1ccccc1-c1cc(C(=O)NCc2ccc(OC(F)(F)F)cc2)nn1CC1CC(c2cccc([N+](=O)[O-])c2)=NO1 (centres undefined)	?	18µM*	6%	16µM*	?	3%
O=C(COc1ccc(Cl)cc1Br)NC(=O)NC1CCCC1	?	-7%	-1%	-5%	3	2%
COCc1cc(CN2CCN(C)CC2)c(O)c2ncccc12	-24%	3.3µM*	?	4.1µM*	20	?
Cc1ccccc1CCNC(=O)CCn1nc(C)c2c(C)n(-c3ccccc3)nc2c1=O	-3%	-2%	4%	?	-23	3%
Cc1ccc(C(=O)Nc2ccc(Oc3ccc(C(=O)O)c(C(=O)O)c3)cc2)cc1C	5%	1%	1%	23µM*	12	3%
C[C@H](CO)N1C[C@H](C)[C@@H](CN(C)C(=O)Nc2ccc(C(F)(F)F)cc2)Oc2c(NC(=O)C3CCCCC3)cccc2C1=O	?	?	-6%	?	-58*	-2%
CN(C(=O)COC(=O)CN1C(=O)C2CC=CCC2C1=O)c1ccccc1 (centres undefined)	?	-9%	-2%	-6%	13	-2%
CN(Cc1ccccc1)C(=O)CN1C(=O)COc2ccc(S(=O)(=O)N3CCCC3)cc21	0%	12%	-2%	-12%	18	0%
CCc1cc2c(N=Nc3c(O)[nH]c4ccccc34)ncnc2s1	9%	21µM*	-1%	18µM*	12	-16%
CCOc1ccc(NC(=O)CCCc2nc(-c3cccc(OC)c3)no2)cc1	.	21µM*	.	?	.	.
Cc1cccc(N2CCN(C(=O)c3ccc(NC(=O)C4CCCO4)cc3)CC2C)c1 (centres undefined)	-14%	-28%	3%	-27%	-14	3%
COc1ccccc1S(=O)(=O)CC(O)COc1ccc(F)cc1Cl (centres undefined)	4%	-32%	-2%	-9%	-62*	-13%
CC(=O)Nc1ccc(C2=NNC(=Nc3ccc(S(=O)(=O)N4CCOCC4)cc3)SC2)cc1	?	?	?	?	-52*	-22%
CCOc1ccc(CNCCCSc2nnnn2C)cc1OC	.	-18%	.	1%	.	.
Fc1cccc(Cl)c1CNc1ccc(N2CCCC2)cc1	?	9.2µM*	-20%	2.3µM*	-19	?
N#Cc1c(-c2ccc(F)cc2)c(-c2ccc(F)cc2)nn(CCO)c1=O	.	3.3µM*	8.2µM*	4.6µM*	5	6.5µM*
CCOc1ccc(-n2ccnc(SCC(=O)Nc3cccc(OC)c3)c2=O)cc1	?	?	-4%	?	-4	1%
NC(=O)CC(NC(=O)c1cccc(Br)c1)c1ccc(NCC2CC2)c([N+](=O)[O-])c1 (centres undefined)	5%	?	-3%	?	-11	9%
CC1CCCC(NC(=O)NC(=O)CCl)C1C (centres undefined)	21µM*	3.7µM*	-6%	3.7µM*	-63*	-4%
O=C(NCc1ccccc1)OC1CC2CC1[C@H]1CCCCN1C2=O (some centres undefined)	.	-25%	6%	-11%	2	-1%
COc1cccc(C(c2nnnn2CCc2ccccc2)N2CCN(c3ccccc3)CC2)c1OC (centres undefined)	-25%	?	7%	?	-20	8%
COc1ccc(NC(=O)Nc2cccc3[nH]c([C@@H]4O[C@H](CO)[C@@H](O)[C@H](O)[C@H]4O)nc23)cc1OC1CCCC1	.	4%	16%	-2%	41	20%
COc1ccc(N2CCN(S(=O)(=O)c3ccc(OC)c(C(=O)N4CCOCC4)c3)CC2)cc1	-10%	-13%	13%	-9%	3	9%
SMILES	ELG1 repair inh	DT40 TDP1 no CPT	HT1080 IDH1KD tx	TDP1 cell CPT	IL1B secr inh	HT1080-NT tox
CCN1CCN(C(=O)c2ccc3nc(-c4ccccc4)c(-c4ccccc4)nc3c2)CC1	-3%	-5%	-4%	-3%	i	-3%
CC(/C=N/NC(=O)c1cccs1)=C\c1ccccc1	?	8.2µM*	-12%	-6%	0	-8%
O=C1NC2(CCC3(CC2)OCCO3)NN1c1ccc(Cl)cc1	-11%	?	6.5µM*	-3%	1	?
COc1ccc(CCNC(=O)Cn2c(-c3nonc3N)nc3ccccc32)cc1OC	?	?	1%	-28%	-20	0%
CCN1C(=O)[C@H]2[C@@H](c3ccc(-c4ccccc4)c(OC)c3)N[C@@](CC(C)C)(C(=O)OC)[C@H]2C1=O	0%	15µM*	-5%	18µM*	0	-3%
O=C(N/N=C/c1c[nH]c2ccccc12)c1cc(Br)ccc1O	20%	6%	-29%	-19%	24	?
O=C1c2ccccc2-c2onc3c(NCCO)cc(NC4CCCCC4)c1c23	.	?	.	18µM*	.	.
COc1cccc(CN2CCN(Cc3cccn3-c3cccnc3)CC2CCO)c1 (centres undefined)	-13%	?	-3%	-24%	-4	-1%
CCCCNC(=O)Cn1c(=O)c2c(ncn2CC)n(Cc2ccccc2)c1=O	12%	?	-2%	-8%	5	7%
COc1ccccc1-c1nnc(NC(=O)CCS(=O)(=O)c2ccc(F)cc2)o1	.	9.2µM*	-18%	8.2µM*	-24	-16%
O=C(Nc1nnc(-c2ccc(F)cc2)o1)c1cc(Cl)sc1Cl	?	21µM*	-13%	26µM*	9	1%
NCC1CCN(c2nc3ccccc3c3c2CCCC3)CC1	.	12µM*	?	21µM*	-95*	-27%
O=C(Nc1nc(-c2cccnc2)cs1)c1cccc([N+](=O)[O-])c1	?	23µM*	1%	-17%	-8	8%
O=C(Nc1ccc(Cl)cc1)N1CCN(c2ccc3nnc(-c4ccc(F)cc4)n3n2)CC1	4.6µM*	21µM*	?	?	0	-23%
COc1ccccc1C1CN(Cc2cccnc2)Cc2ccccc2O1 (centres undefined)	.	-19%	.	5%[9.04 µM]	.	.
